Screens: PubChem, National Center for Advancing Translational Sciences (NCATS)
L3MBTL1 block – qHTS Assay for the Inhibitors of L3MBTL1; AID 485360, 2010; actives 0.66% (n = 230,000); AlphaScreen L3MBTL1–H3K9me1 peptide binding; Lethal(3)malignant brain tumor-like protein 1 (Homo sapiens), Q9Y468; Potency, µM (top dose mostly 57.1 µM), for inactives: top-dose activity, negative = inhibition, hits mostly inhibitors; also: % is scaled to controls: 0 for no effect and ±100 for the full control effect; nearly all actives have a fitted effect of over 60% in size
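L3MBTL1 (50 nM) pre-complexed 30 min with biotinylated H3(1-15)K9me1 peptide (75 nM), then compounds added for 30 min at room temperature; AlphaScreen streptavidin donor/nickel chelate acceptor beads (10 ug/mL final) read after 30 min dark incubation.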
VDR inhibitor – Inhibitors of the vitamin D receptor (VDR): qHTS. Vitamin D3 receptor (Homo sapiens), P11473. AID 504847, 2011. VDR-SRC2-3 peptide fluorescence polarization, 2 h. actives 0.93% (n = 400,000). Potency, µM, without a hit: max response, negative = inhibition, actives largely listed as inhibitors; also: % is scaled to controls: 0 for no effect and ±100 for the full control effect
Target sequence (P11473 whole entry, looked up): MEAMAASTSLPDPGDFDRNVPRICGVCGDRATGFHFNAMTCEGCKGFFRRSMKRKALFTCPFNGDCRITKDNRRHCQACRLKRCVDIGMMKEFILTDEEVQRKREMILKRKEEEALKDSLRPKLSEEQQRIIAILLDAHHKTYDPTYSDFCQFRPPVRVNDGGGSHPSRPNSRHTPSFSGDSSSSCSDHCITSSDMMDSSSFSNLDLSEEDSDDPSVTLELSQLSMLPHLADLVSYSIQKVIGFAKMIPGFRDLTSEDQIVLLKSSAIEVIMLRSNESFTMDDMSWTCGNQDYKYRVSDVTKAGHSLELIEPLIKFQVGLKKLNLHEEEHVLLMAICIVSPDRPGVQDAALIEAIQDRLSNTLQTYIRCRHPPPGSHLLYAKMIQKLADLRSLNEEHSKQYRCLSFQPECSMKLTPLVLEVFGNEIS
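Inhibition of the VDR/SRC2-3 peptide interaction is quantified by fluorescence polarization. Compounds (23 nl, pintool) incubate with the reagents for 2 hours at ambient room temperature.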
HP1b chromo inh – HTS for Inhibitors of HP1-beta Chromodomain Interactions with Methylated Histone Tails; AlphaScreen HP1-beta / biotin-H3K9me3 peptide binding; actives 0.56% (n = 390,000); Potency, µM (top dose mostly 114 µM), without a hit: at the highest dose activity change, negative = inhibition, actives largely listed as inhibitors; also: nearly all actives have a fitted effect of over 70% in size
Target sequence (P83916 whole entry, looked up): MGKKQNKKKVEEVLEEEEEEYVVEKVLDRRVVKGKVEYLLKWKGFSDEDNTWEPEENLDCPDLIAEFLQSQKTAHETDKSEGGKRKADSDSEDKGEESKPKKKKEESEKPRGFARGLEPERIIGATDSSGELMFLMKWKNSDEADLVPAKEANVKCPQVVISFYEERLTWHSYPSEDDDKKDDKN
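AlphaScreen: HP1-beta (50 nM) preformed 30 min with biotin-H3(1-18)K9me3 peptide (50 nM) in PBS pH 7.4, 0.01% Tween-20. Compound added for 30 min at RT, then streptavidin donor/nickel chelate acceptor beads (10 ug/mL) for 30 min.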
BAZ2B block – qHTS Assay for Inhibitors of BAZ2B; Bromodomain adjacent to zinc finger domain protein 2B (Homo sapiens), Q9UIF8; AlphaScreen BAZ2B-H3K14Ac peptide displacement; Potency, µM (titrated, usually from 114 µM), inactives show top-dose activity change, negative = inhibition, actives largely listed as inhibitors; actives 4.4% (n = 360,000); AID 504333, 2011; also: % is scaled to controls: 0 for no effect and ±100 for the full control effect; nearly all actives have a fitted effect of over 60% in size
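Protein-peptide AlphaScreen: BAZ2B 50 nM, b-H3K14Ac 50 nM, 1x PBS pH 7.4 + 0.01% Tween-20. Preincubation 30 min RT; cpd 30 min RT (top 110 uM); beads 20 min RT, light-protected.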
PLK1 PBD inh – qHTS for Inhibitors of PLK1-PDB (polo-like kinase 1 - polo-box domain): Primary Screen. Serine/threonine-protein kinase PLK1 (Homo sapiens), P53350. Plk1 PBD binding of FITC phosphopeptide, fluorescence polarization. Potency, µM, for inactives: max response, negative = inhibition, hits mostly inhibitors. actives 2.8% (n = 360,000); also: series mostly up to about 57 µM; % is scaled to controls: 0 for no effect and ±100 for the full control effect; nearly all actives have a fitted effect of over 65% in size
JMJD2A Tudor inh – qHTS Assay for Inhibitors of JMJD2A-Tudor Domain | Lysine-specific demethylase 4A (Homo sapiens), O75164 | AlphaScreen JMJD2A-Tudor / H3K4me3 peptide binding | Potency, µM (titrated, usually from 114 µM), for inactives: top-dose activity change, negative = inhibition, hits mostly inhibitors | actives 4.4% (n = 390,000) | AID 504339, 2011; also: % is scaled to controls: 0 for no effect and ±100 for the full control effect; nearly all actives have a fitted effect of over 50% in size
* hit, by the source's call; ? = inconclusive; . = not tested or not shown; ! = not confirmed by another sample; [ ] = another dose, or the depositor's remark. Sampled rows, rich in hits. Any-hit rate of the full collection: about 6.9%. Calls follow the shape of the dose curve; as a rule, active = well fitted curve in the direction sought with a large enough effect; inconclusive = small, poorly fitted or top-dose-only effect, or another doubt; inactive = no such curve, though single readings can be large; an effect the other way counts as inactive or inconclusive. Potency is read from the fitted curve at half-maximal effect.

SMILES	L3MBTL1 block	VDR inhibitor	HP1b chromo inh	BAZ2B block	PLK1 PBD inh	JMJD2A Tudor inh
O=C(c1ccc(N2C(=O)C3CC=C(Cl)CC3C2=O)cc1)N1CCCCC1 (centres undefined)	4%	4%	10%	9%	-1%	-10%
O=C(NC1CCSC1=O)c1ccc(Oc2cccc(C(F)(F)F)c2)nc1 (centres undefined)	0%	-7%	-12%	1%	21µM*	4%[11.4 µM]
O=C(Nc1nnc(-c2ccncc2)s1)C1CCCO1 (centres undefined)	-1%	-1%	-9%	-29%	21µM*	100µM*
O=C(c1ccc2nc(-c3ccco3)c(-c3ccco3)nc2c1)N1CCN(c2ncccn2)CC1	-19%	-7%	7%	?	-13%	89µM*
O=c1cc(CSc2ccc(Cl)cc2)[nH]c2[nH]n(-c3ccccc3)c(=O)c12	?	?	?	35µM*	-17%	?
O=C(CCn1cccc1)NCc1ccc2c(c1)OCO2	-13%	-6%	?	50µM*	-13%	?
CC1CCCCN1S(=O)(=O)c1ccc(C(=O)N2CCOCC2)cc1 (centres undefined)	.	-2%	10%	18%	0%	-6%
Cc1cc(C)n(-c2nc3c(c(=O)[nH]c(=O)n3C)n2CCc2ccccc2)n1	.	-9%	1%	1%	30µM*	29%[11.4 µM]
Cc1ccc2nc(-c3cccc(SC4CCCCC4)c3)c(NC3CCCCC3)n2c1	-3%	2%	12%	.	5%	-29%
Brc1ccccc1OCCCCCN1CCCC1	-2%	.	.	-4%	.	.
Cc1ccc(OCc2nc(-c3ccccn3)n[nH]2)cc1	.	1%	51%	4µM*	-2%	20µM*
CC1(C)CCC(C)(C)c2cc(C(=O)Nc3ccc(C(=O)O)cc3)ccc21	.	79µM*!	.	.	.	.
O=C(COc1ccc(Cl)cc1)Nc1cnn(Cc2c(Cl)cccc2Cl)c1	3%	89µM*	-5%	-1%	-9%	-9%
CC(C)CNC(=O)C1CCN(S(=O)(=O)c2ccc(-n3cnnn3)cc2)CC1	.	5%	0%	3%	1%	-4%
COCCn1c(=N)c(S(=O)(=O)c2ccc(F)cc2)cc2c(=O)n3ccccc3nc21	.	13%	60%	-7%	-11%	-22%
COCCNC(=O)C(c1ccc(C)o1)N(C(=O)C(=O)NC1CCCCC1)c1ccc(F)cc1 (centres undefined)	20%	1%	36%	-3%	-12%	-4%
CN(NS(=O)(=O)c1ccc([N+](=O)[O-])cc1)c1ccccc1	.	.	.	.	3µM*	.
Cc1cc(C)c(OCCCn2ccnc2)c(C)c1	4%	7%	25%	?	-1%	-24%
NC(=O)c1ccc2c(=O)n3c(-c4cc(Cl)c(N)c(Cl)c4)csc3nc2c1	.	-18%	75%	?	-22%	71µM*
COc1cc(C(=O)Nc2ccc(NC(=O)c3ccccc3)nc2)cc(OC)c1OC	.	-6%	22%	?	-3%	-6%
COc1cccc(-n2c(Cn3nc(C(F)(F)F)cc3C)n[nH]c2=S)c1	2%	4%	34%	-16%	1%	56µM*
Cc1ccc(S(=O)(=O)N(Cc2cccnc2)Cc2cc3ccccc3[nH]c2=O)cc1	.	8%	17%	0%	0%	-11%
CNCCCCOc1ccccc1-c1ccccc1	-17%	-15%	?	56µM*	-5%	0.63µM*
CCNc1ncc2nc(-c3ccc(Cl)cc3)c(=O)n(Cc3ccc(F)cc3)c2n1	.	5%	.	.	.	.
C#CCOCCOCCOCCNc1nc(N2CCN(C(=O)[C@H](CCC(=O)O)n3cc(C(N)Cc4ccc(O)cc4)nn3)CC2)nc(N2CCN(C(=O)[C@H](CCCCN)n3cc(C(N)[C@H](C)CC)nn3)CC2)n1 (some centres undefined)	.	.	.	79µM*	.	.
SMILES	L3MBTL1 block	VDR inhibitor	HP1b chromo inh	BAZ2B block	PLK1 PBD inh	JMJD2A Tudor inh
CCC(C(=O)Nc1ccc(C(C)C)cc1)n1nc(C)n2c(cc3cc(C)ccc32)c1=O (centres undefined)	.	9%	5%	-12%	.	-20%
S=P(c1ccc(N2CCOCC2)cc1N1CCOCC1)(N1CCOCC1)N1CCOCC1	4%	79µM*	?	-30%	21µM*	-32%
Cc1ccc(N2CCN(C(=O)c3nn(C)c4c3CSc3ccccc3-4)CC2C)cc1 (centres undefined)	.	10%	10%	3%	.	-10%
O=C1S/C(=C/c2ccc(N3CCOCC3)o2)C(=O)N1Cc1ccc(F)cc1	-3%	?	19%	-33%	36%	89µM*
Cc1cc(C)nc(NNC(=O)NC2CCCCC2)n1	19%	?	6%	-1%	27µM*	-13%
O=S(=O)(O)c1ccc2c(c1)-c1nc-2nc2[nH]c(nc3nc(nc4[nH]c(n1)c1ccc(S(=O)(=O)O)cc41)-c1ccc(S(=O)(=O)O)cc1-3)c1ccc(S(=O)(=O)O)cc21	.	25µM*	.	.	.	.
Cc1ccccc1-c1n[nH]c(=S)n1/N=C/c1c(C)nn(-c2ccccc2)c1C	-1%	-8%	25%	-5%	-20%	?
CCCNC(=O)c1ccc(C2SCC(=O)N2Cc2ccccc2)cc1 (centres undefined)	5%	-1%	53%	1%	-1%	-8%
CCOC(=O)c1nc(Nc2cc(C)cc(C)c2)c2ccccc2n1	6%	-1%	49%	-16%	1%	2%
O=C(Nc1ccc2nc(-c3ccco3)c(-c3ccco3)nc2c1)N1CCCC1	.	71µM*	10µM*	.	.	14µM*
CC(=O)c1cc2c(s1)c1cnn(Cc3ccccc3F)c(=O)c1n2C	.	.	.	.	.	-15%
CC(C)Oc1ccc(OCCn2c(=S)[nH]c3c(N)ncnc32)cc1	.	-1%	?	-34%	11µM*	5.6µM*
CCOC(=O)C1CCN(C(=O)Nc2ccc(Cl)cc2Cl)CC1	9%	-19%	-12%	11%	?	-3%
O=C(O)C(=O)/C(=C\c1cccc2ccccc12)c1ccc2ccccc2n1	.	2%	43%	4%	67µM*	-18%
COc1ccccc1C(=O)NCC1(c2ccccc2)CCCC1	19%	0%	68%	4%	4%	27%
Cc1cc(Cl)nc(-n2nc(C)cc2C)n1	14%	-12%	1%	5%	-6%	-16%
N#C[C@H](Cc1ccc(O)cc1)c1ccc(O)cc1	.	0%	.	.	.	.
CCc1cc2c(-c3ccccc3)cc(=O)oc2c2c1OCN(Cc1ccc(F)cc1)C2	.	0%	81%	8%	.	1%
